Plk1 PBD FP = Plk1 (human) PBD binding inhibition; Plk1 PBD phosphopeptide binding, fluorescence polarization; inhibition, %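 (tested at about 20 µM)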; actives 0.13% (n = 97,000); in the data active means inhibition above about 34%, passing the limit was not always enough
JNK3 blocker = JNK3 (human) kinase inhibition. purified JNK3 kinase activity, HTS. inhibition, % at 8 µM. actives 0.61% (n = 60,000). AID 746; in the data active means inhibition above about 17%;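 further: 0% = DMSO and 100% = reference inhibitor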
ROCK2 inh = blocks human Rho kinase 2 activity; purified ROCK2, Kinase-Glo ATP depletion luminescence; inhibition, % at 6 µM; O75116; actives 0.35% (n = 60,000);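 active means inhibition above the screen-wide mean inhibition plus 3 SD, cut at about 18% in these data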;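 further: plate controls were DMSO wells for no effect and Y-27632 control wells after no-enzyme background subtraction for full effect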
PKA kinase inh = PKA (human) kinase inhibition | PKA Kemptide phosphorylation, Kinase-Glo ATP luminescence | inhibition, % at 6 µM | actives 0.1% (n = 65,000) | AID 524;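 active means inhibition above the screen-wide mean inhibition plus 3 SD, cut at about 21% in these data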
PLK1 inh = blocks human PLK1 kinase activity | P53350 | recombinant PLK1 kinase, TR-FRET peptide phosphorylation | inhibition, % at 10 µM | actives 0.53% (n = 97,000) | AID 619;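 active means inhibition of 50% or more in the single-concentration screen; inactive means inhibition below 50%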;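 further: 0% = DMSO max control and 100% = H-89 dihydrochloride min control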
FAK blocker = FAK (human) kinase inhibition | biochemical FAK kinase activity assay | Q05397 | actives 0.84% (n = 97,000) | inhibition, %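 (tested at 7 µM)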 | AID 727;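 further: 0% = DMSO and 100% = reference compound high control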
Target sequence (Q05397 whole entry, looked up): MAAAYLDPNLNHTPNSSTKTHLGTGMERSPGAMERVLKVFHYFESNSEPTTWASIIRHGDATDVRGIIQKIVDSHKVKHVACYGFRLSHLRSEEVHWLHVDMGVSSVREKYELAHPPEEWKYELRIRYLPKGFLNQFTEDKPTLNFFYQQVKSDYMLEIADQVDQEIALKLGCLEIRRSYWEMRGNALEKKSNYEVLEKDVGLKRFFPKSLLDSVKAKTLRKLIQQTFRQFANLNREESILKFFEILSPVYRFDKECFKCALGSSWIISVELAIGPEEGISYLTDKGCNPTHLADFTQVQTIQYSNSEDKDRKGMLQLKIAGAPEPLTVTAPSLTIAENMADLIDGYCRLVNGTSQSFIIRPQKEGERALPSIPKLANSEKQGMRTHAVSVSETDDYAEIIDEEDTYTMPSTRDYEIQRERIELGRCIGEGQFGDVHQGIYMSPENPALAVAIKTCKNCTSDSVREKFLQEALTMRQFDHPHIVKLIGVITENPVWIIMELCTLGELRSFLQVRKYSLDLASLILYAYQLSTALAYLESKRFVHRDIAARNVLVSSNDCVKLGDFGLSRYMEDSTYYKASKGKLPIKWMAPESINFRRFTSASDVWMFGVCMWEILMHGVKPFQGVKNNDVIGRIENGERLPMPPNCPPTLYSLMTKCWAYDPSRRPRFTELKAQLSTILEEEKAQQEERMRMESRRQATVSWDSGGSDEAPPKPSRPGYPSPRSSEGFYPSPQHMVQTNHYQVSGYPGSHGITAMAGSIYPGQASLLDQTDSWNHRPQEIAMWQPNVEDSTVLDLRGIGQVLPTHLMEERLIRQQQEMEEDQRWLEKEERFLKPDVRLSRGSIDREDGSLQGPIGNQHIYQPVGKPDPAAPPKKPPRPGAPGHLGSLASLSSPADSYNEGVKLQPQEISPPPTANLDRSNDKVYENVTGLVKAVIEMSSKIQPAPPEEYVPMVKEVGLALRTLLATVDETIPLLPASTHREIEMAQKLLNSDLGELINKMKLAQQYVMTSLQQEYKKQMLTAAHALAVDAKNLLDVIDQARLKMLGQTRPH
FAK inh conf = FAK (human) inhibition confirmed; inhibition, % at 7 µM; AID 794; shares compounds with FAK blocker; actives 28% (n = 750); FAK kinase biochemical inhibition assay
Active calls of the source: *; . = no result given. Rows were chosen to be rich in hits. Some 1.5% of all compounds tested hit in one or more screens of this group. Unless noted, no stated cut-off is given here; in the data, active means inhibition above about 19%; inactive means the rest.

SMILES	Plk1 PBD FP	JNK3 blocker	ROCK2 inh	PKA kinase inh	PLK1 inh	FAK blocker	FAK inh conf
COc1ccc(-n2c(COc3ccc(C)cc3)nnc2SCC(N)=O)cc1	-20	6	8	2	-6	0	.
CCCCNC(=O)c1cn(C)c2ccc(S(=O)(=O)N3CCOCC3)cc2c1=O	.	9	3	7	.	.	.
Cc1csc(=N)n1CC(=O)N1CCc2ccccc21	-1	2	2	0	-4	-2	.
Cc1cccc(C)c1OCC(O)CN1CCC(CN2C(=O)c3cccc4cccc(c34)C2=O)CC1 (stereo not given)	21	.	.	.	0	1	.
Clc1ccc2[nH]c3c(c2c1)CCc1cn[nH]c1-3	-33	85*	4	9	4	20*	7
Cc1cc2n(c1)CCn1c(C)ccc1-2	14	-5	1	-6	5	23*	17
Nc1ccc(-c2nc3ccccc3[nH]2)cc1	13	-20	-11	-12	3	3	.
O=c1c(/C=N/O)c(Nc2ccccc2)nc2ccccn12	3	5	0	-1	5	50*	31*
c1ccc2c3c([nH]c2c1)-c1[nH]ncc1CC3	24	54*	3	-4	-17	42*	20*
CC(C)OCCCn1c(=N)c(C(N)=S)cc2c(=O)n3ccccc3nc21	-32	3	-7	1	20	32*	6
Nc1c(N2CCCC2)cc(Cl)c2nonc12	-41	0	2	10	7	40*	-1
O=C(CSc1nnc(COc2ccccc2Cl)o1)NC(=O)NC1CCCC1	15	-7	-1	-2	-9	23*	8
N#Cc1cccc(NC(=O)CSc2ccc3c4c(cccc24)C(=O)c2ccccc2-3)c1	-14	.	.	.	-21	27*	22*
O=C(CN(c1ccc(Cl)c(C(F)(F)F)c1)S(=O)(=O)c1ccccc1)N/N=C/c1cccc2c1OCCO2	-9	.	.	.	-10	1	.
CC(=O)c1cc(C#N)c(SCc2ccccc2C#N)nc1C	-11	.	.	.	-5	5	.
CC(C(N)=O)N1C(=O)c2cccc3cccc1c23 (stereo not given)	-15	.	.	.	-28	0	.
O=c1cc(-c2cccc3ccccc23)[nH][nH]1	-10	0	-1	-6	-8	23*	0
CC(C)(C)n1nc(-c2ccc(Cl)cc2)c2c(N)ncnc21	-7	.	.	.	17	26*	12
c1cc2ccc3ccc(CN4CCOCC4)c4ccc(c1)c2c34	-22	.	.	.	-1	41*	41*
O=C(c1ccccc1)c1ccc(OCC(O)CN2CCN(Cc3ccccc3)CC2)cc1 (stereo not given)	4	.	.	.	-8	0	.
Cc1c(NC(=O)C(C)N2C(=O)c3ccccc3C2=O)c(=O)n(-c2ccccc2)n1C (stereo not given)	4	4	5	11	-5	3	.
CN(C)c1ccnc(-n2cccc2/C=N/OCc2cccc(F)c2)c1C#N	12	.	.	.	-3	2	.
CCOC(=O)c1c(NC(=O)CSc2nnc(CNc3ccc(Cl)cc3)o2)sc(C)c1C	-6	.	.	.	-10	-2	.
O=C(ONc1ccc(N=NC(=O)c2ccccc2O)cc1)c1ccccc1	-24	.	.	.	-8	80*	22*
Cc1n[nH]c(C)c1-c1nc2ccccc2[nH]1	-4	0	-1	-3	2	24*	6
SMILES	Plk1 PBD FP	JNK3 blocker	ROCK2 inh	PKA kinase inh	PLK1 inh	FAK blocker	FAK inh conf
CCOc1ccc(C(=O)Nc2cccc(-c3cc4ccccc4oc3=O)c2)cc1[N+](=O)[O-]	-15	.	.	.	-15	30*	13
CC(C)(C)n1nc(-c2ccc(F)cc2)c2c(N)ncnc21	-15	.	.	.	4	32*	8
CN1/C(=N\O)c2cccc3cccc1c23	-14	-2	37*	10	-9	21*	8
CCN(CC)CCC(=O)Nc1ccc2c(c1)N(C(=O)CN(CC)CC)c1ccccc1CC2	-19	.	.	.	-11	10	.
CCCSc1nc(C)c(-c2csc(C(C#N)=C3CCCC3)n2)cc1C#N	21	5	3	1	-10	28*	2
CCn1cc(C(=O)Nc2nncs2)c(=O)c2cc(F)c(N3CCN(C(=O)c4ccco4)CC3)cc21	.	6	-3	-3	.	.	.
CCn1c(/C=C2/C(=O)N(C)c3ccccc32)nc2ccccc2c1=O	31	.	.	.	-11	-6	.
C/C(CCc1ccc2c(c1)OCO2)=N\N=C1\NC(=O)CC(C(=O)Nc2ccc(Cl)cc2)S1 (stereo not given)	-1	.	.	.	-10	-2	.
Cc1nnc(NCc2ccncc2)c2ccccc12	7	4	-1	7	-18	23*	7
O=Cc1ccc2noc(-c3ccc(F)cc3)c2c1	23	.	.	.	-4	34*	33*
O=C(NC1CCCC1)c1ccc2nc(-c3ccco3)c(-c3ccco3)nc2c1	37	-4	1	-3	4	19*	3
CC(=O)c1ccc(OCC(O)CN2CCN(CC(O)COc3ccc(C(C)=O)cc3)CC2)cc1 (stereo not given)	6	.	.	.	-9	0	.
CC(C)(C)C(=O)Nc1nc2c(s1)COc1ccccc1-2	22	.	.	.	-8	45*	30*
Cc1cc(C)n2c(SC/C(O)=C(\C#N)c3nc4ccccc4[nH]3)nnc2n1	-16	6	-2	-2	-6	22*	2
CCOC(=O)CSc1ccc(S(=O)(=O)N(C)C2CCCCC2)cc1[N+](=O)[O-]	-9	.	.	.	0	-1	.
CCOc1ccc(C2Oc3nc(SC)nnc3-c3ccccc3N2C(C)=O)cc1OC (stereo not given)	.	0	2	-7	.	.	.
O=C(Cn1c(S(=O)(=O)Cc2ccccc2)nc2ccccc21)N1CCCCC1	2	6	0	5	-9	-4	.
O=C(CNC(=O)c1ccc([N+](=O)[O-])cc1)N/N=C\c1ccc(OC(=O)c2ccccc2)cc1	7	.	.	.	-17	25*	11
CCC(=O)Nc1nc2nc(-c3ccccc3)cc(-c3ccccc3)n2n1	-14	.	.	.	-16	24*	8
C=CCn1c(Cc2cccs2)nnc1SCC(=O)c1ccc2ccccc2c1	-41	.	.	.	0	-1	.
Cc1cc(-c2csc(NC(=O)c3ccc(=O)n(C)n3)n2)c(C)n1CC1CCCO1 (stereo not given)	13	-5	0	3	-7	22*	5
CCOC(=O)N1CCN(C(=O)c2cc(-n3cnnc3)ccc2Cl)CC1	6	3	4	10	-8	-4	.
O=C(CC1NCCNC1=O)Nc1ccc2c(c1)OCO2 (stereo not given)	-1	.	.	.	-2	0	.
O=C(CSc1ncnc2nc[nH]c12)c1ccccc1	-8	.	.	.	4	4	.
C=CCNC(=O)CC(C)C(CCCCC)C(=O)O (stereo not given)	4	1	0	8	-11	-2	.
